TDP1 cell CPT – qHTS for Inhibitors of human tyrosyl-DNA phosphodiesterase 1 (TDP1): qHTS in cells in presence of CPT | AID 686979, 2013 | 420,000 tested, 12% active | chicken DT40 Tdp1-/-;hTDP1 cells + 20 nM CPT, ATP luminescence, 48 h | Potency, µM (doses to about 46.2 µM), inactives show at the highest dose activity change, negative = growth inhibition, most hits filed as inhibitors; note: potency is the fitted concentration of half-maximal effect; nearly all actives have a fitted effect of over 55% in size
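Cell growth measured by CellTiter-Glo luminescence after a minimum 48 h, 37 C compound exposure with 20 nM CPT in Tdp1-knockout DT40 cells stably expressing hTDP1, seeded 400/well; qHTS titration format.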
HT1080 IDH1KD tx – qHTS for induction of synthetic lethality in tumor cells producing 2HG: qHTS for the HT-1080-IDH1KD cell line. HT-1080 IDH1 knockdown viability, ATP luminescence, 48 h. Potency, µM (titrated, usually from 46.1 µM), for the others: at the highest dose activity, negative = toxicity, hits mostly cytotoxic. 360,000 tested, 2% active;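 note: potency is the fitted concentration of half-maximal effect; 0% = DMSO wells and -100% = cell-free medium wells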
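Cytotoxicity counter-line: IDH1KD HT-1080, 48 h, CellTiter-Glo. Curves classed by r2, magnitude and activity.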
HT1080NT lethal – qHTS for induction of synthetic lethality in tumor cells producing 2HG: qHTS for the HT-1080-NT fibrosarcoma cell line; 360,000 tested, 1.6% active; HT-1080-NT fibrosarcoma viability, CellTiter-Glo ATP luminescence, 48 h; Potency, µM (highest dose often 46.1 µM), for the others: top-dose activity, negative = less viability, most hits filed as cytotoxic;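 note: NT is the 2HG producing partner of a matched IDH1 knockdown line; potency is the fitted concentration of half-maximal effect; 0% = DMSO-treated cells and -100% = media-only wells without cells; nearly all actives have a fitted effect of over 55% in size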
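Viability by CellTiter-Glo luminescence after 48 h compound exposure at 37C of HT-1080-NT cells (750/well, RPMI, 5% FBS). % activity scaled between DMSO wells and medium-only wells, then curve-fitted and categorized by curve class.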
TDP1 cell noCPT – qHTS for Inhibitors of human tyrosyl-DNA phosphodiesterase 1 (TDP1): qHTS in cells in absence of CPT; Potency, µM (top dose mostly 46.2 µM), for the others: at the highest dose activity change, negative = growth inhibition, most hits filed as inhibitors; AID 686978, 2013; DT40 Tdp1-/- hTDP1 cells, no CPT, ATP luminescence, 48 h; 420,000 tested, 15% active; note: potency is the fitted concentration of half-maximal effect; nearly all actives have a fitted effect of over 55% in size
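Camptothecin absent (DMSO only). Human TDP1-complemented DT40 knockout cells, 400 cells/well, 37 °C for minimum 48 hr; ATP measured via CellTiter-Glo, 30 min dark incubation, luminescence.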
uPA generation – qHTS for Inhibitors of Cell Surface uPA Generation | cell surface uPA generation assay, qHTS | Potency, µM (series often up to 38.3 µM), inactives show at the highest dose activity change, negative = inhibition, hits mostly inhibitors | 330,000 tested, 0.31% active; active = well fitted inhibition curve with a large enough effect; inconclusive = small, poorly fitted or top-dose-only effect; inactive = no such curve, though single readings can be large or run the other way; tested in mouse RAW 264.7 cells; note: potency is the fitted concentration of half-maximal effect; nearly all actives have a fitted effect of over 55% in size
IL-1B inflam inh – qHTS for Inhibitors of Inflammasome Signaling: IL-1-beta AlphaLISA Primary Screen; THP-1 LPS/ATP IL-1B secretion, AlphaLISA, 16 h; hits give low values; activity change, % at 57.5 µM; 360,000 tested, 4.7% active; AID 743279, 2014; in the data active = activity change below about -50%; inconclusive = mostly about -30% to -49%
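THP-1 cells pretreated 1 hr with compounds (up to 57.5 uM final), then stimulated with LPS (250 ng/mL final) plus ATP (1.25 mM final); secreted IL-1B measured by AlphaLISA after 16 hr, decreased signal indicating inhibition.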
Starred values were filed as active, the others as inactive; i = inactive; ? = inconclusive; . = no result given; ! = not confirmed by another sample; [ ] = dose if it differs, or a comment. The list is not random: actives were taken first. Their share in the collection is about 19%. Unless noted, calls come from the whole dose curve; as a rule, active = well fitted curve in the direction sought with a large enough effect; inconclusive = small, poorly fitted or top-dose-only effect, or another doubt; inactive = no such curve, though single readings can be large; an effect the other way counts as inactive or inconclusive. Unless noted, % is set by controls: 0 for no effect and ±100 for the full control effect.

SMILES	TDP1 cell CPT	HT1080 IDH1KD tx	HT1080NT lethal	TDP1 cell noCPT	uPA generation	IL-1B inflam inh
CCc1nc2c(OCc3ccc(C(F)(F)F)cc3)cccn2c1N(C)C(C)=O	?	5%	14%	?	.	-9
Cc1ccc(-n2ncc3c2CCCC3NC(=O)c2csnn2)cc1C (configuration not stated)	?	-7%	1%	?	6%	0
CC(C)(C)[C@@H]1COC(=O)[C@H](Cc2ccc(F)cc2)C/C=C\C[C@H](CC(=O)N(CCO)Cc2ccccc2)C(=O)N1	13µM*	-8%	-14%	21µM*	?	-16
CCOc1ccc(C(=O)c2oc3ccccc3c2NC(=O)Cc2coc3cc(C)cc(C)c23)cc1	-3%	.	.	-3%	.	.
COc1ccc(-c2[nH]ncc2/C=N\NC(=O)c2ccc(C(C)(C)C)cc2)cc1OC	?	?	-41%	26µM*	5%	0
COc1ccc(C(=O)CCc2ccc(OC)c(OC)c2)cc1	?	-19%	4%	18µM*	-3%	-1
CC(C)Oc1ccc(F)cc1-c1cc(C(=O)N2CCc3ccccc3C2)[nH]n1	?	-22%	-19%	?	.	-21
CN1CCN(CCCNC(=O)c2cc3c(-c4ccc(Cl)cc4)nn(C)c3s2)CC1	6%	-24%	?	?	-24%	?
COc1ccc2nc(NC(=O)c3nc(SCc4ccccc4F)ncc3Cl)sc2c1	9%	.	.	-1%	.	.
COc1ccc(C[C@H]2CN3C(=NC[C@H]3Cc3ccccc3)N2CCNC(=O)CCC2CCCCC2)cc1	?	-2%	-4%	26µM*	-1%	-20
CC1(C)OC(=O)C2=C(C[C@@H](CCOCc3ccccc3)O[C@@H]2c2ccc(F)cc2)O1	?	-9%	-10%	?	.	0
CCOc1ccc(NC(=O)OCCN2CCN(CCc3ccccc3)C(C)C2)cc1 (configuration not stated)	?	-1%	2%	?	-6%	-70*
COc1ccc(-c2ccc(CN3C(CC(C)C)C(=O)N(Cc4cn(Cc5ccco5)nn4)CCS3(=O)=O)cc2)cc1OC (configuration not stated)	?	-3%	-4%	16µM*	.	-18
CC(OC(=O)c1cccc(S(=O)(=O)N(C)C)c1)C(=O)NCC(=O)Nc1ccc(F)c(F)c1F (configuration not stated)	3%	-9%	0%	?	4%	20
NC(=O)CC(NC(=O)Cc1ccc(Cl)cc1)c1ccc(NCc2ccccc2)c([N+](=O)[O-])c1 (configuration not stated)	?	-1%	-1%	-20%	-8%	0
Cc1cccc(C)c1NC(=S)Nc1ccc(Cl)c(Cl)c1	?	-9%	-6%	?	-6%	-9
CCOC(=O)c1cnc2ccccc2c1Nc1cccc(OC)c1	?	.	.	16µM*	.	.
COc1ccc(C2=CC(=O)C[C@H](COCc3ccccc3)N(C(=O)OC(C)(C)C)O2)cc1	?	-14%	-27%	18µM*	3%	?
CN(C)CC/C=C1/c2ccc(F)cc2Sc2ccc(Cl)cc21	?	18µM*	21µM*	16µM*	4%	-85*
Cc1onc(-c2c(F)cccc2Cl)c1C(=O)Nc1cc2cc([N+](=O)[O-])ccc2oc1=O	-17%	-2%	-8%	2%	.	0
CCN(CC)c1ccc(C(=O)N2CCc3c([nH]c4ccccc34)C2c2ccc(F)cc2)cc1 (configuration not stated)	2.9µM*	.	.	?	.	.
Cc1ccccc1-n1c(C)nnc1SC(C)C(=O)NCc1ccco1 (configuration not stated)	-21%	.	.	-3%	.	.
CCNC(=S)N1N=C2c3ccccc3CCC2C1c1ccc(F)cc1 (configuration not stated)	?	?	?	23µM*	-10%	14
Cc1cc(C(=O)N2CCN(S(=O)(=O)c3ccccc3)CC2)c(C)o1	23µM*	-7%	-2%	?	-5%	-2
CC1(c2ccccc2)NC(=O)N(CC(=O)Nc2ccc([N+](=O)[O-])cc2)C1=O (configuration not stated)	26µM*	?	?	?	1%	-12
SMILES	TDP1 cell CPT	HT1080 IDH1KD tx	HT1080NT lethal	TDP1 cell noCPT	uPA generation	IL-1B inflam inh
COc1cc(Nc2ncc3c(n2)CCN(Cc2cc(Br)cs2)C3)cc(OC)c1	16µM*	.	.	23µM*	.	.
CN1CCN(C(=S)NC(=O)c2ccc(C(C)(C)C)cc2)CC1	?	-12%	-12%	?	-2%	2
CCC(=O)Nc1nnc(SCc2ccccc2F)s1	18%	-2%	18%	-7%	1%	4
CCCCN1C(=O)C(=O)c2cc(Cl)ccc21	1µM*	21µM*	26µM*	0.82µM*	?	38
O=C[C@H](O)[C@@H](O)[C@H](O[C@H]1O[C@H](CO)[C@@H](O[C@H]2O[C@H](CO)[C@@H](O)[C@H](O)[C@H]2O)[C@H](O)[C@H]1O)[C@H](O)CO	-6%	.	.	-2%	.	.
COCCn1c(=O)c(-c2ccc(F)cc2)nc2cncnc21	1%	.	.	-16%	.	.
CCc1cccc(C)c1NC(=O)CN(C)S(=O)(=O)c1ccc(-c2ccc(=O)[nH]n2)s1	-5%	3%	-12%	-18%	0%	0
O=c1cc(C(Cl)(Cl)Cl)oc2c1ccc1ccccc12	0.15µM*	12µM*	16µM*	0.52µM*	-13%	-73*
O=C(CN1CCN(c2ccc([N+](=O)[O-])cc2)CC1)c1ccccc1	?	-17%	-20%	?	-1%	47
C=CCSc1nnc(NC(=O)C23CC4CC(CC(NC(C)=O)(C4)C2)C3)s1	0%	13%	20%	1%	-8%	0
Cc1ccc(C)c(N2CCN(C(=O)C3CCCN(c4ncnc5c4nc4n5CCCCC4)C3)CC2)c1 (configuration not stated)	16µM*	17%	16%	23µM*	4%	?
Cc1ccc(-c2cn3cccnc3n2)cc1NC(=O)Cc1ccccc1	4%	.	.	2%	.	.
